# Bioassay records deposited in PubChem BioAssay by National Center for Advancing Translational Sciences (NCATS).
# Compounds with a hit are over-represented: about 1.9% of the library has one in this group of screens.
# IMPase Li cell: qHTS Assay for Identifying the Cell-Membrane Permeable IMPase Inhibitors: Potentiation with Lithium. Potency, µM (series often up to 59.4 µM), without a hit: at the top dose activity, negative = IMPase inhibition, most hits filed as inhibitors. 210,000 compounds, 0.35% hits. CHO-M1 cells, IP1 TR-FRET (IP-One), carbachol + lithium. AID 1457, 2008;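 also: IP1 builds up when IMPase is blocked and the TR-FRET signal falls; plate controls were basal vehicle for no effect and high inhibitor control for full effect; nearly all actives have a fitted effect of over 50% in size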
#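 Test compounds were applied to CHO-M1 cells previously cultured for 16–30 h at 2000 per well. A small lithium amount accompanied them; after 30 min at 37C, IP1 was quantified by TR-FRET.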
# ERK EGF inh: qHTS Assay for Inhibitors of the ERK Signaling Pathway using a Homogeneous Screening Assay; Stimulation with EGF; HEK293-V1b, EGF-stimulated phospho-ERK AlphaScreen; Potency, µM (titrated, usually from 11.5 µM), for inactives: at the top dose activity change, negative = inhibition, most hits filed as inhibitors; 130,000 compounds, 0.41% hits; AID 1454, 2008;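 also: plate controls were stimulated vehicle wells for no effect and unstimulated vehicle basal for full effect; nearly all actives have a fitted effect of over 55% in size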
#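 Phospho-ERK1/2 measured by AlphaScreen (SureFire) after 5 min 25 nM EGF stimulation of V1b-expressing HEK293 cells preincubated 30 min at 37C with titrated compounds; data scaled to DMSO and EGF controls, Hill-fitted AC50.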
# HTT ATP protect: qHTS Multiplex Assay to Identify Dual Action Probes in a Cell Model of Huntington: Cytoprotection (ATP); PC12 HTT-Q103 induced, cytoprotection, ATP luminescence, 40 h; Potency, µM (series often up to 56.4 µM), for the others: cytoprotection (ATP increase), actives largely listed as activators; 230,000 compounds, 0.14% hits; AID 1471, 2008; also: % of control where 0% means no effect; nearly all actives have a fitted effect of over 45% in size
#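 Compounds were screened for protection of PC12 cells against cell death after tebufenozide induction (100 nM final) of mutant Huntingtin exon 1 (Q103) fused to GFP.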
# HTT aggregate: qHTS Multiplex Assay to Identify Dual Action Probes in a Cell Model of Huntington: Aggregate Formation (GFP). PC12 HttQ103-GFP aggregates, Acumen cytometry, 40 h. Potency, µM (doses to about 46.1 µM), for inactives: at the top dose activity change, negative = inhibition, hits mostly inhibitors. 220,000 compounds, 1.1% hits. AID 1688, 2009; also: % is scaled to controls: 0 for no effect and ±100 for the full control effect; nearly all actives have a fitted effect of over 60% in size
#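 Read-out: GFP aggregate count by laser scanning cytometer (488 nm excitation, 500-530 nm emission, 1–25 µm objects >6 SD above background). Cells: PC12, inducible HTTex1-Q103-GFP, 100 nM tebufenozide; compounds titrated.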
# NPSR antagonist: qHTS Assay for Antagonists of the Neuropeptide S Receptor: cAMP Signal Transduction | Q6W5P4 | CHO-NPSR cells, cAMP TR-FRET, antagonist mode | Potency, µM (titrated, usually from 38.3 µM), for inactives: at the highest dose activity change, negative = inhibition, hits mostly inhibitors | 220,000 compounds, 1% hits | AID 1461, 2008; also: % is scaled to controls: 0 for no effect and ±100 for the full control effect; nearly all actives have a fitted effect of over 50% in size
# Target sequence (Q6W5P4 whole entry, looked up): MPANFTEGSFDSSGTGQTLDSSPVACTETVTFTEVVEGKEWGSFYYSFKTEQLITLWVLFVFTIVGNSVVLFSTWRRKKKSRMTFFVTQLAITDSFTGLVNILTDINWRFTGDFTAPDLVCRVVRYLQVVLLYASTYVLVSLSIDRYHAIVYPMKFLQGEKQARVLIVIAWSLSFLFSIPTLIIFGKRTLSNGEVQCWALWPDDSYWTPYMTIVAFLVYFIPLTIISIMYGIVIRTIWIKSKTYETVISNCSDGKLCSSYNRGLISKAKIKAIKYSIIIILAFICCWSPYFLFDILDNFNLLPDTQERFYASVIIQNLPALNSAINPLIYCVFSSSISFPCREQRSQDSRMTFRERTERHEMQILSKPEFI
# Active calls of the source: *; ? = inconclusive; . = no result shown; ! = not active in a repeat; [ ] = dose if it differs, or a comment. Calls follow the shape of the dose curve; as a rule, active = well fitted curve in the direction sought with a large enough effect; inconclusive = small, poorly fitted or top-dose-only effect, or another doubt; inactive = no such curve, though single readings can be large; an effect the other way counts as inactive or inconclusive. Potency is read from the fitted curve at half-maximal effect.
SMILES,IMPase Li cell,ERK EGF inh,HTT ATP protect,HTT aggregate,NPSR antagonist
CC(C)C(OC(=O)c1cccs1)C(=O)NCc1cccs1 (centres undefined),25µM*,.,20%,-7%,-10%[7.67 µM]
COc1ccc(NS(=O)(=O)c2ccc(Oc3ncccn3)cc2)cc1,9%[38.3 µM],.,-35%,11µM*,-7%[46.1 µM]
c1cc(-c2nnc3sc(C4CCCCC4)nn23)ccn1,0%[38.3 µM],.,5%,13µM*,16%[7.67 µM]
COCCn1c(=O)c(-c2ccc(F)cc2)nc2cnc(Oc3cccc(Cl)c3)nc21,?,-2%,2%,.,.
COc1ccc(CC(=O)NNC(=O)c2ccc(NC(C)=O)cc2)cc1,-2%,?,10%,13%,6%
COCn1c2ccccc2c2nnc(C(=O)O)nc21,.,.,-19%[10 µM],.,.
NS(=O)(=O)c1ccc(NC(=O)CSc2ncnc3ccccc23)cc1,4%,-10%,8.9µM*,-2%,-51%
COC(=O)NC(c1ccc2ccccc2c1)C(C(C)=O)C(=O)OC (centres undefined),.,.,-11%[10 µM],.,.
O=C(N/N=C/c1cc(Cl)cc([N+](=O)[O-])c1O)c1cc(-c2ccccn2)nc2ccccc12,.,1%[57.5 µM],5%[10 µM],-10%[9.22 µM],-6%
O=C(Nc1nc2ccccc2s1)c1ccc(OCC2CCCO2)cc1 (centres undefined),.,.,-5%[10 µM],32µM*,-19%[46.1 µM]
CCCCCCCCCCCCCCCC(=O)NCC(COP(=O)([O-])OCC[N+](C)(C)C)OCC (centres undefined),20%,25µM*,.,.,10µM*
Cn1cccc1/C=C1\CC(C(C)(C)C)C/C(=C\c2cccn2C)C1=O (centres undefined),41%[38.3 µM],.,2%,-10%,10µM*
N#Cc1cc2c(nc1SCc1ccccc1)CCCC2,16µM*,4%,.,-12%,?
CCc1cc2c(=O)c(-c3cnn(-c4ccccc4)c3)c(C)oc2cc1OCC(=O)Nc1ccc(F)c(F)c1,-7%,5%,.,?,7.9µM*
COc1ccc(O[C@H]2C=C[C@@H](c3ccccc3)O[C@H]2COC(=O)CC/C(C)=N\OC[C@@H](O)[C@H]2O[C@H]3OC(C)(C)O[C@H]3[C@@H]2O)cc1,.,.,-14%[10 µM],.,.
O=C(/C=C/c1cccc([N+](=O)[O-])c1)n1cnc2ccccc21,9%,-1%,18%,?,-52%
CCC(C)(C)n1nnnc1CN1CCN(C(c2ccccc2)c2ccccc2)CC1,13%,0%,11%[10 µM],14µM*,?
CCN1C(=O)/C(=C/C=C2/Sc3ccc4ccccc4c3N2CCO)SC1=S,-3%,2%,.,0%,-4%
CC(C)(C)c1ccc(OCCOc2ccc(C(C)(C)C)cc2NC=O)c(NC=O)c1,.,32µM*,0%[10 µM],-14%[9.22 µM],?
NC(=O)NC(N)=O,11%,.,-18%,.,.
CC(=O)c1c(C)[nH]c(C(=O)OCc2ccccc2)c1C,3%,?,23%[10 µM],-11%,15%
CCOC(=O)/C(=C\c1cccc(O)c1)c1nc2sc(C)c(C)c2c(=O)[nH]1,14%,?,-29%[10 µM],4%,10µM*
CCCCc1cc2c(cn1)=C(OC(=O)c1ccc(Cl)nc1)C(C)(OC(=O)CC)C(=O)C=2 (centres undefined),10%,.,5%[10 µM],.,.
CCOc1ccc(-c2csc(/C(C#N)=C\c3ccc(O)c([N+](=O)[O-])c3)n2)cc1,6%,13µM*,18%[10 µM],7.9µM*,-34%
O=C(N/N=C/c1ccccc1O)C1(O)c2ccccc2-c2ccccc21,-9%,0%,32%[1.9 µM],10µM*,-2%
SMILES,IMPase Li cell,ERK EGF inh,HTT ATP protect,HTT aggregate,NPSR antagonist
COc1ccc(CNc2nc3ccccc3n2Cc2ccc(C)cc2)cc1OC,-2%,13%,-8%[10 µM],-17%,-1%
C1CCC(C(CC2CCCCN2)C2CCCCC2)CC1 (centres undefined),21%,0%[57.5 µM],-99%,25µM*!,13µM*
Oc1nc(Nc2cccc(Cl)c2)sc1/C=C1\C=Nc2ccccc21,.,.,7%[10 µM],8.9µM*,-24%[46.1 µM]
CC1CCN(C(=O)CSc2nc3ccccc3s2)CC1,-6%[38.3 µM],.,-5%,0%,-6%[46.1 µM]
O=C1c2cccc3cccc(c23)N1Cc1ccc(F)cc1,-16%,-3%,4%[10 µM],20%,-18%
c1ccc(CCNc2ncnc3nc[nH]c23)cc1,20%[38.3 µM],.,-27%[0.074 µM],11µM*,10%[46.1 µM]
O=C(c1cccc(Cl)c1)N1CCN(c2ccccn2)CC1,35%[38.3 µM],.,5%,4%,-5%[46.1 µM]
Cc1ccc(C)c(N(CC(=O)Nc2ccc(-c3nc4ccc(C)cc4s3)cc2)S(C)(=O)=O)c1,-16%,7%,18%[10 µM],7%,-40%
CN1/C(=C\C(=O)C[n+]2ccc(C(=O)c3ccccc3)cc2)C(C)(C)c2ccccc21,15%,-2%,-18%[10 µM],13µM*,7%
COc1cc2c(cc1OC)C(C(C(=O)N(CCc1ccc(OC)c(OC)c1OC)CCc1ccc(OC)c(OC)c1OC)c1ccccc1)=NCC2 (centres undefined),12%,.,-41%,-10%,.
Cc1ccc2cc(C#N)c(SCC(=O)NCC3CCCO3)nc2c1 (centres undefined),10µM*,.,-28%,-6%,?
N#Cc1c(-c2ccccc2)nc(-c2ccncc2)[nH]c1=O,-14%,-2%,-1%,10%,8%
CN(C)CCCNCCCN,-3%,.,-83%,.,.
FC(F)(F)c1cccc(N2CCN(C(=S)NC3CCCCC3)CC2)c1,22%,-4%,-2%[10 µM],22µM*,-47%
Cc1ccc(N(CC(=O)Nc2ccc(-c3nc4ccc(C)cc4s3)cc2)S(C)(=O)=O)cc1,13µM*,.,-52%,?,?
COc1ccc(CCNc2nc3ccccc3n3nnnc23)cc1OC,10µM*,.,14%,10%,?
COc1cccc([C@@H]2Oc3ccc(OC)cc3C(=O)[C@H]2OC(=O)NCCc2ccc(OC)c(OC)c2)c1,-11%,-4%,-40%,.,.
Fc1ccc(N2CCN(c3nc(CN4CCOCC4)nc4scc(-c5ccccc5)c34)CC2)cc1,18%,-9%,-50%,18µM*,?
N#Cc1ccc(CN2CC[C@@]3(CCCN(C(=O)c4cccc(F)c4)C3)C2)cc1,-1%,-1%,-9%,.,.
CCCCS(=O)(=O)N1CCc2nc(COc3ccccc3)c3c(c2C1)CO[C@@H](C)C3,5%,.,?,.,.
O=C(N/N=C/c1ccc[nH]1)c1ccc(COc2cccc3cccnc23)cc1,-6%,25µM*,-32%,-2%,-8%
CC(C)(C)c1ccc(CSc2nnc(-c3ccccn3)n2Cc2ccco2)cc1,57%[38.3 µM],.,6%,14µM*,?
COc1cccc2c3c(c(C)nc12)CC(CO)O3 (centres undefined),2%,-7%,-22%,.,.
COc1ccc(C(=O)NN/C(C)=C/C(=O)C(F)(F)C(F)(F)C(F)(F)F)cc1,-5%,10%,41%[10 µM],11µM*,1%
c1ccc2c(CCNc3ncnc4nc[nH]c34)c[nH]c2c1,6%,?,6%,?,17%
CC(=O)c1cccc(NC(=O)Nc2cccs2)c1,9%[38.3 µM],.,-12%,13µM*,-19%[46.1 µM]
